Experimental findings from article PMC5540273 (PLoS ONE, 2017) are described below.

Among the test systems are TYRO3; ULK1; ULK2; ULK3; VRK2; WEE1; WEE2; WNK1; WNK2; WNK3; WNK4.
Holding throughout (conditions): concentration: 1 μM, replicates: in singlicate; n = 1
Assay [1] relates to TYK2(JH2domain-pseudokinase).
In the next assay the test system is T1, VEGFR2.
T1 construct: gene KDR

A further assay has as its system T2, VPS34.
T2 construct: gene PIK3C3

The subject of the next assay is T3, YANK1.
T3 construct: gene STK32A

The subject of another assay is T4, YANK2.
T4 construct: gene STK32B

The subject of a further assay is T5, YANK3.
T5 construct: gene STK32C

The test system of the next assay is T6, YES.
T6 construct: gene YES1

A further assay deals with T7, YSK1.
T7 construct: gene STK25

A further assay deals with T8, YSK4.
T8 construct: gene MAP3K19
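Also: KINOMEscan kinase panel screen.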

Turning to `O=C(Nc1n[nH]c2nc(-c3cccc(O)c3)ccc12)C1CC1` [SB-711805], the “%Inh” value is 0% in assay [1]; 0% in the assay on TYRO3; 0% with ULK1; 10% in the assay on ULK2; 7% in the assay on ULK3; 16% in the assay on VEGFR2. Further, the “%Inh” value with VPS34 was determined as 23%; with VRK2, 0%; with WEE1, 0%; with WEE2, 0%; with WNK1 it was 28%; in the assay on WNK2 it was 26%. In addition, the “%Inh” value was 0% with WNK3; 63% in the assay with WNK4; 4% in the assay with YANK1; 0% in the assay on YANK2; 0% in the assay on YANK3; 0% in the assay on YES. Besides, the entries for the “%Inh” value with YSK1 and with YSK4 were 0% and 90.9%, respectively.
For the compound `Cc1nn2c(=O)cc(N3CCO[C@H](C)C3)nc2n1Cc1cccc(Cl)c1Cl` [GSK2373693], the “%Inh” value in [1] is recorded as 18%; with TYRO3, 15%; with ULK1 it was 78%; in the assay on ULK2 it was 0%; in the assay on ULK3, 14%; in the assay on VEGFR2 it was 0%. Besides, the “%Inh” value in the assay on VPS34 was determined as 96.5%; with VRK2, 0%; in the assay with WEE1, 0%; in the assay with WEE2 it was 0%; in the assay on WNK1 it was 4%; with WNK2, 18%. The “%Inh” value with WNK3 was found to be 5%; in the assay on WNK4, 0%; with YANK1 it was 2%; with YANK2, 0%; in the assay with YANK3, 14%; in the assay with YES, 14%. For the same compound, the “%Inh” value in the assay on YSK1 turned out to be 0%; in the assay on YSK4, 56%.
With `O=C(Nc1n[nH]c2cc(-c3cccs3)ccc12)C1CC1` [SB-731284], the “%Inh” value in assay [1] amounted to 63%; in the assay with TYRO3, 0%; in the assay with ULK1, 39%; in the assay on ULK2, 15%; in the assay on ULK3, 7%; in the assay on VEGFR2, 57%. The “%Inh” value is recorded as 16% with VPS34; 0% in the assay with VRK2; 0% with WEE1; 0% with WEE2; 40% in the assay on WNK1; 0% in the assay on WNK2. Further, the “%Inh” value in the assay on WNK3 was found to be 0%; in the assay on WNK4, 0%; in the assay with YANK1, 19%; in the assay with YANK2 it was 0%; with YANK3, 0%; in the assay with YES it was 0%. Moreover, the results for the “%Inh” value with YSK1 and in the assay on YSK4 were 0% and 94%, respectively.
As for `CNc1nccc(-c2ccc3c(N)n[nH]c3c2)n1` [GSK2206003], the “%Inh” value in [1] was 89%; in the assay with TYRO3, 0%; with ULK1, 42%; in the assay on ULK2, 41%; with ULK3 it was 9%; with VEGFR2, 31%. Moreover, the “%Inh” value is 15% in the assay on VPS34; 18% with VRK2; 9% in the assay with WEE1; 7% with WEE2; 1% with WNK1; 0% in the assay with WNK2. The “%Inh” value in the assay with WNK3 worked out at 4%; in the assay with WNK4 it was 2%; with YANK1 it was 62%; with YANK2, 53%; in the assay on YANK3, 20%; in the assay on YES it was 24%. In addition, the “%Inh” value in the assay on YSK1 is 20%; in the assay on YSK4, 76%.
Consider `COc1ccc(C2=C(Nc3cccc(O)c3)C(=O)NC2=O)cc1` [SB-390766], for which the “%Inh” value in [1] came out at 46%; in the assay with TYRO3 it was 0%; in the assay on ULK1, 26%; with ULK2, 0%; in the assay with ULK3 it was 25%; in the assay with VEGFR2 it was 0%. Also, the “%Inh” value in the assay on VPS34 was determined as 0%; in the assay on VRK2 it was 0%; in the assay with WEE1, 90%; in the assay on WEE2 it was 6%; in the assay with WNK1 it was 16%; in the assay with WNK2, 99.7%. The “%Inh” value stood at 34% in the assay with WNK3; 87% with WNK4; 0% in the assay on YANK1; 0% with YANK2; 17% in the assay with YANK3; 0% with YES. For the same compound, the “%Inh” value came to 0% with YSK1 and 44% with YSK4.
Regarding `Cc1ccc(O)cc1Nc1ccnc2cc(-c3ccc(CN4CCCCC4)o3)ccc12` [GW557777], the “%Inh” value is reported as 0% in [1]; 59% in the assay with TYRO3; 0% in the assay on ULK1; 0% in the assay with ULK2; 0% in the assay with ULK3; 93.6% in the assay on VEGFR2. Further, the “%Inh” value came out at 0% in the assay on VPS34; 0% with VRK2; 5% in the assay on WEE1; 0% in the assay on WEE2; 0% in the assay on WNK1; 0% with WNK2. Besides, the “%Inh” value in the assay on WNK3 was determined as 0%; in the assay with WNK4, 0%; in the assay on YANK1, 10%; with YANK2 it was 0%; in the assay with YANK3, 0%; in the assay on YES, 99.8%. The “%Inh” value in the assay on YSK1 amounted to 0%; in the assay with YSK4 it was 13%.
For `CN(c1ccc(NC(=O)N2CCN(CCCN3CCOCC3)CC2)cc1)c1ccnc(Nc2ccc(CS(C)(=O)=O)cc2)n1.Cl` [GW830899], the “%Inh” value in [1] is 22%; in the assay with TYRO3 it was 8%; with ULK1 it was 0%; in the assay with ULK2, 0%; in the assay with ULK3, 0%; in the assay with VEGFR2, 52%. Also, the “%Inh” value with VPS34 came out at 0%; in the assay with VRK2 it was 0%; in the assay on WEE1, 3%; in the assay with WEE2 it was 79%; in the assay on WNK1, 0%; in the assay with WNK2, 0%. Besides, the “%Inh” value stood at 0% in the assay on WNK3; 0% in the assay with WNK4; 0% in the assay with YANK1; 0% in the assay on YANK2; 0% in the assay on YANK3; 4% in the assay on YES. In addition, the figures for the “%Inh” value with YSK1 and in the assay on YSK4 were 0% and 81%, respectively.
As for `CCNC(=O)/C=C/c1n[nH]c2cc(Sc3ccccc3C(=O)NC)ccc12`, the “%Inh” value worked out at 0% in [1]; 0% in the assay with TYRO3; 10% in the assay with ULK1; 36% in the assay on ULK2; 1% in the assay with ULK3; 99.9% in the assay on VEGFR2. Besides, the “%Inh” value with VPS34 came out at 0%; with VRK2, 14%; with WEE1, 14%; in the assay with WEE2, 0%; in the assay on WNK1, 0%; with WNK2, 5%. For the same compound, the “%Inh” value with WNK3 came to 0%; in the assay on WNK4 it was 10%; in the assay on YANK1, 17%; in the assay with YANK2, 0%; in the assay on YANK3, 0%; in the assay on YES, 20%. Also, the “%Inh” value with YSK1 turned out to be 0%; with YSK4 it was 86%.
Regarding `Nc1ncc(-c2cn[nH]c2)c2scc(-c3ccc4c(c3)CCN4C(=O)Cc3ccccc3)c12` [GSK2593067], the “%Inh” value was determined as 16% in [1]; 6% in the assay with TYRO3; 9% in the assay with ULK1; 0% in the assay on ULK2; 9% in the assay on ULK3; 53% with VEGFR2. The “%Inh” value stood at 33% in the assay on VPS34; 0% with VRK2; 0% with WEE1; 12% in the assay on WEE2; 4% in the assay with WNK1; 31% in the assay on WNK2. In addition, the “%Inh” value in the assay with WNK3 was 52%; in the assay with WNK4, 23%; in the assay on YANK1, 3%; in the assay on YANK2, 0%; with YANK3 it was 30%; in the assay with YES, 57%. Besides, the “%Inh” value with YSK1 turned out to be 6%; in the assay with YSK4, 81%.
For `COc1cccc2c(-c3ccncc3)c(-c3ccc(F)cc3)nn12` [GW468513], the “%Inh” value is recorded as 67% in assay [1]; 0% in the assay with TYRO3; 3% in the assay on ULK1; 0% with ULK2; 0% with ULK3; 0% in the assay with VEGFR2. Also, the “%Inh” value in the assay on VPS34 turned out to be 10%; in the assay with VRK2 it was 12%; in the assay with WEE1 it was 4%; in the assay with WEE2, 0%; in the assay on WNK1, 0%; in the assay with WNK2, 0%. Besides, the “%Inh” value in the assay with WNK3 was 31%; with WNK4 it was 24%; in the assay on YANK1, 65%; in the assay with YANK2, 72%; in the assay on YANK3 it was 72%; in the assay with YES, 15%. In addition, the “%Inh” value with YSK1 turned out to be 4%; with YSK4, 6%.
